This assay concerns the target T1, ETS1 (UniProt P14921).
T1 sequence: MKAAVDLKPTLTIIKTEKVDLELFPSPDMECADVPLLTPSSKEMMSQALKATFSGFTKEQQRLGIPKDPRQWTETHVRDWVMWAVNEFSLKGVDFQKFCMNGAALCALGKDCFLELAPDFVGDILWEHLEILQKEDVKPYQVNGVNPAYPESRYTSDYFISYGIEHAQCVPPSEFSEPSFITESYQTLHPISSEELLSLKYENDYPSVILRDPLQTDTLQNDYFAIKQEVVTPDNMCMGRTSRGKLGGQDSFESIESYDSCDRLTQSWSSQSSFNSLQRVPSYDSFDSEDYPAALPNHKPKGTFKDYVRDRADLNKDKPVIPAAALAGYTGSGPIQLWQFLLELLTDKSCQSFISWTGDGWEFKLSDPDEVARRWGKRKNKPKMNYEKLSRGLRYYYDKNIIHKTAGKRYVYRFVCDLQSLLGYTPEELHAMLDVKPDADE
Description: ETS1 binding intensity (PBM fluorescence), ETS1 alone (arbitrary fluorescence units); higher = stronger binding. The conditions noted are these: ETS1 concentration 1 nM; RUNX1 concentration 0 nM.
Regarding CCCATTTCCTGCTCTCCAGAGTTAACCACTGAAGTC, the ETS1 binding intensity was found to be 815.
In the case of GTTGGGCTTTGAGGATGTGGGTTCTAGAAGTTTACA it was 928; in that of AGCGACAGCGGATGCTCTCTGGCCGCAACATTCTTT, 880; in that of CATGTGCTTCCGGCTTGATCTGTGGTTATTCTGGTT, 1370.
In the case of CCTGCAGCAACAGGATGTGGTTTGAAAGGATGAAAG it was 7250; in that of TATCTCCTATCTCCAGGAAGTGGTTAGCCCTAGGAG, 3210; in that of CTAGCAGGAAACAGACAGACCCAGCCACAGAATCTC, 470.
Under TGAAGCAGGCGGAAGTGCTGTGGTTTCTGGCGACTG stands 4090; under CACCTCCTCTCCGGATGCGGTTTGTTCTGCTTGTAG, 2580.
The sequence CATTCAGTAAAAGGATGTGGTTTAGAACAGATGAAA gave an ETS1 binding intensity of 1230.
Sequence GAAGGAAGTGGAGACAGTAAGGGGAAACCACAAACC returned an ETS1 binding intensity of 1060.
In the case of AAATACCAGCCCACTTCCTGTGGCTTTGATCTGCAG it was 2090; in that of AAGAAAAAGGGAGGATGTGGTTTAGCAAAAGCACTG, 1420.
In the case of GAGGGACAGGATGCCGCCAGGAACCACAAGAGCTTC it was 996; in that of TTTATCATGAATGCAGGATGTGGGCAGACTCACAGC, 2590; in that of GGGGCAGCTTCCGGCAGGAGAGCCCGCATTCACGGC, 731.
Under ACAGATAGTGATATCCTGTGGTCAATTCCCTCCCCT stands 949; under GCGCAAAGCCGGAAGGAGGGGTTTGCGGCTGGGGAG, 1730.
For ATGGCGGAGCGGAAGTCCCAGCCACAACGCGAAAAG, the ETS1 binding intensity stood at 3810.
Under GCTAGACAGGAAACAGTGAGCTTCTGTGGGCAGGAG stands 2770; under CTGACGCATTTCCGGCCTTTGCGGTTGATCGGTCAT, 5220.
Under AACAGGCAAAGGACAGGATGTGGTGAGCGTCGGCCC stands 4150.
Under AGTGCAGAGTGGACAGGATGTGGTGGAGGTGAGAGA stands 5690.
Consider AGCACCCGGAAGTCGGAGCTGCGCACGCACCGCGGG, for which the ETS1 binding intensity amounted to 2180.
CATAGACCGGATGCCTCGTCAACCACAGAAACCAAT yielded an ETS1 binding intensity of 2620.
In the case of GCACCCGGCACTACTTCCCGACCCGCATCCCCCGCC it was 689; in that of TTCTGTAGCTTAGGATGTGGGTTTCTTTGTTTCTGA, 452; in that of GCGCGGCCCGGAAGGGGGTAACCGCTGAGTCTTTGA, 794.
Under TTGCCATTCCAGGAAATGAGCTTACCACATTGACTG stands 1980.
In the case of GACTTTTACGGAAATAGCAGTCCAAAACCGCGTCTA, the ETS1 binding intensity came to 691.
In turn, GAGAAACAGGAAGAGGGGTGGTGGTTACGGAACACG registered an ETS1 binding intensity of 2290.
Under AACAGGAAGTGGTCTTAGAGATCATGCGGTTCAGAG stands 2220; under TCCTCCCACGGGAAGTGCCGTAGGACCGCAGCCCGA, 870; under CAAGAGAAAGGAAGTGGAAGCTCTTGTGGTCTGGAA, 1460.
In the case of TGGGGACCACTGTCAGGATGTGGTCACTGGAGTCAC it was 1020; in that of TTCACTTCCACCACTTCCTGTGGGTTTTGTTCATCC, 3090.
Under ACTGAACAAACCGGATGTGGTTGCCACCTGCAATCT stands 19800; under ATTTCGCTGAAAACAGGAAACCACGAAGCCCAGATG, 3270.
Consider GTGGGGCAGGATGTGCTTGCCTGGCTGCGGTTGGAC, for which the ETS1 binding intensity turned out to be 2170.
TCTCGTCCGGTCCTTGCTCCCCCTCCCCGCAGCGCT registered an ETS1 binding intensity of 637.
